# Counter-ions that a name gives are not always drawn.
# Test system: Staphylococcus aureus Sa2 (MRSA, cystic fibrosis isolate)
# Assay: growth reduction vs untreated control (OD550); higher = stronger antibacterial activity
# Settings: 0.1 mM; 24 h
# Method: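 Single-dose screen of the MedChem Express Drug Repurposing Library (0.1 mM, 1% DMSO) against planktonic MRSA S. aureus Sa2 (CF isolate) in TSB in 96-well plates, 37 °C aerobic, 24 h. Assays were run in triplicate and repeated twice.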
row,Structure (SMILES),growth reduction [%]
1,C#C[C@]1(O)CC[C@H]2[C@@H]3CCc4cc(O)ccc4[C@H]3CC[C@@]21C [Ethynyl Estradiol],99.9
2,Cn1cc(-c2ccncc2)c(-c2ccc(OCc3ccc4ccccc4n3)cc2)n1 [Mardepodect (hydrochloride)],100
3,COc1cc([C@@H]2c3cc4c(cc3[C@@H](O[C@@H]3O[C@@H]5CO[C@@H](c6cccs6)O[C@H]5[C@H](O)[C@H]3O)[C@H]3COC(=O)[C@H]23)OCO4)cc(OC)c1O [Teniposide],100
4,CO[C@H](C(=O)[C@@H](O)[C@@H](C)O)[C@@H]1Cc2cc3cc(O[C@H]4C[C@@H](O[C@H]5C[C@@H](O)[C@H](O)[C@@H](C)O5)[C@H](O)[C@@H](C)O4)c(C)c(O)c3c(O)c2C(=O)[C@H]1O[C@H]1C[C@@H](O[C@H]2C[C@@H](O[C@H]3C[C@](C)(O)[C@H](O)[C@@H](C)O3)[C@@H](O)[C@@H](C)O2)[C@H](O)[C@@H](C)O1 [Plicamycin],99.6
5,O=C(O)Cc1ccccc1Nc1c(Cl)cccc1Cl [Diclofenac (diethylamine)],100
6,O=C(O)C[C@H]1CCc2c1[nH]c1ccc(OCc3ccc(C4CCCC4)c(C(F)(F)F)c3)cc21 [Etrasimod],99
7,CN1C(C(=O)Nc2ccccn2)=C(O)c2sc(Cl)cc2S1(=O)=O [Lornoxicam],97.2
8,COc1cccc(OC)c1-c1cc(C(=O)NC2(C(=O)O)C3CC4CC(C3)CC2C4)nn1-c1ccnc2cc(Cl)ccc12 (stereo not given) [Meclinertant],100
9,CSc1ccc(C(=O)/C=C/c2cc(C)c(OC(C)(C)C(=O)O)c(C)c2)cc1 [Elafibranor],91.6
10,Cc1ccc(C(=O)Nc2ccc(CN3CCN(C)CC3)c(C(F)(F)F)c2)cc1C#Cc1cnc2[nH]ncc2c1,100
11,CC(C)(C)c1ccc(C(O)CCCN2CCC(C(O)(c3ccccc3)c3ccccc3)CC2)cc1 (stereo not given) [Terfenadine],100
12,CCN1CCN(Cc2ccc(-c3cc4c(N[C@H](C)c5ccccc5)ncnc4[nH]3)cc2)CC1,100
13,OC1(c2ccc(Cl)c(C(F)(F)F)c2)CCN(CCCC(c2ccc(F)cc2)c2ccc(F)cc2)CC1 [Penfluridol],100
14,CC(C)(C)c1nc(-c2cccc(NS(=O)(=O)c3c(F)cccc3F)c2F)c(-c2ccnc(N)n2)s1 [Dabrafenib (Mesylate)],98.3
15,Cc1ccc(Sc2ccccc2N2CCNCC2)c(C)c1 [Vortioxetine],100
16,Cc1ccc(-c2cc(C(F)(F)F)nn2-c2ccc(S(N)(=O)=O)cc2)cc1 [Celecoxib],95.6
17,Oc1c(Cl)cc(Cl)cc1Sc1cc(Cl)cc(Cl)c1O [Bithionol],99.2
18,Clc1ccc(C(Cn2ccnc2)OCc2ccc(Sc3ccccc3)cc2)c(Cl)c1 (stereo not given) [Fenticonazole (Nitrate)],100
19,Cc1cc(SCc2sc(-c3ccc(C(F)(F)F)cc3)nc2C)ccc1OCC(=O)O,100
20,CCC(c1ccccc1)c1c(O)c2ccccc2oc1=O (stereo not given) [Phenprocoumon],94.6

row,Structure (SMILES),growth reduction [%]
1,CN1CCN(c2ccc(C(=O)Nc3n[nH]c4ccc(Cc5cc(F)cc(F)c5)cc34)c(NC3CCOCC3)c2)CC1 [Entrectinib],100
2,NC(=O)N1CCC(CC(=O)N2CCC([C@H]3c4ncc(Br)cc4CCc4cc(Cl)cc(Br)c43)CC2)CC1 [Lonafarnib],94.3
3,CCCCCc1ccc(C=CC(=O)Nc2ccccc2C(=O)O)cc1 [N-(p-amylcinnamoyl) Anthranilic Acid],100
4,Cc1noc(-c2ccc(-c3ccc(C4(C(=O)O)CC4)cc3)cc2)c1NC(=O)O[C@H](C)c1ccccc1,100
5,CC(/C=C/C=C(\C)C(=O)O)=C\C=C\C=C(C)\C=C\C=C(/C)C(=O)O [Transcrocetin meglumine salt],100
6,CCN1CCN(c2ccc(Nc3cc(N(C)C(=O)Nc4c(Cl)c(OC)cc(OC)c4Cl)ncn3)cc2)CC1 [Infigratinib],100
7,COc1ccc(Cl)c(Nc2nc3ccccc3nc2NS(=O)(=O)c2cccc(NC(=O)C(C)(C)N)c2)c1 [Pilaralisib],100
8,Oc1c(I)cc(Cl)c2cccnc12 [Clioquinol],100
9,CC(C)(C)NC(=O)N[C@H](C(=O)N1C[C@H]2[C@@H]([C@H]1C(=O)NC(CC1CCC1)C(=O)C(N)=O)C2(C)C)C(C)(C)C (stereo not given in full) [Boceprevir],91.4
10,Clc1ccc(COC(Cn2ccnc2)c2ccc(Cl)cc2Cl)c(Cl)c1 (stereo not given) [Miconazole (nitrate)],100
11,O=C(O)c1ccc2nc(-c3cc(Cl)cc(Cl)c3)oc2c1 [Tafamidis meglumine],93.9
12,C=CCNc1c(O)cc2c(O)c1C[C@@H](C)C[C@H](OC)[C@H](O)[C@@H](C)/C=C(\C)[C@H](OC(N)=O)[C@@H](OC)/C=C\C=C(/C)C(=O)N2 [Retaspimycin (Hydrochloride)],100
13,COc1cccc(Nc2ncnn3ccc(CN4CC[C@@H](N)[C@H](O)C4)c23)c1,92.5
14,CC(=O)O[C@]1(C(C)=O)CC[C@H]2[C@@H]3C=C(C)C4=CC(=O)CC[C@]4(C)[C@H]3CC[C@@]21C [Megestrol acetate],100
15,O=c1nc(OC[C@@H]2COCCO2)cc2n1CCc1cc(C#CC3CC3)ccc1-2,96.2
16,CS(=O)(=O)c1ccc([C@@H](O)[C@@H](CF)NC(=O)C(Cl)Cl)cc1 [Florfenicol],100
17,Cc1c(CN(C)C(=O)/C=C/c2cnc3c(c2)CCC(=O)N3)oc2ccccc12,100
18,Fc1ccc2c(CCNCc3cccc(OCC(F)(F)C(F)F)c3)c[nH]c2c1 [Idalopirdine Hydrochloride],100
19,CCOC(=O)N1CCC(=C2c3ccc(Cl)cc3CCc3cccnc32)CC1 [Loratadine],100
20,CC(C)(C)C(=O)Oc1ccc(S(=O)(=O)Nc2ccccc2C(=O)NCC(=O)O)cc1 [Sivelestat (sodium)],92.9
